According to PubChem BioAssay (NCATS):
Records with an inconclusive call do not appear. Active and inactive are the calls of the source. Unless noted, calls follow the shape of the dose curve; as a rule, active = well fitted curve in the direction sought with a large enough effect; inconclusive = small, poorly fitted or top-dose-only effect, or another doubt; inactive = no such curve, though single readings can be large; an effect the other way counts as inactive or inconclusive.

Columns and labels:
[1] = target: Glucocorticoid receptor (Homo sapiens) (UniProt P04150); test: qHTS assay for small molecule agonists of glucocorticoid receptor signaling (AID 588532; active = well fitted curve in the direction sought with a large enough effect in the signal ratio, with a control signal flat; the % refers to the signal ratio;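 also: 100% = dexamethasone at 0.1 µM and 0% = DMSO only wells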); conditions: HeLa MMTV-bla, beta-lactamase ratio, agonist, 18 h; activation: stronger effect = higher value, percent of dexamethasone control, DMSO zero
Outline: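 HeLa GRE-bla reporter cells; 18 h compound exposure at 37 C; 2 h CCF4 loading at room temperature; fluorescence at 460 and 530 nm; EC50 by Hill equation.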

[2] = target: Glucocorticoid receptor (Homo sapiens) (UniProt P04150); test: qHTS assay for small molecule antagonists of glucocorticoid receptor signaling (AID 588533; active = well fitted inhibition curve with a large enough effect in the signal ratio, with a control signal flat, not every such curve was filed as active; the % refers to the signal ratio; also: % is scaled to controls: 0 for no effect and ±100 for the full control effect)
Outline: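 Antagonist-mode qHTS: compound titrations added to GRE-bla HeLa cells, then dexamethasone 2 nM final; 18 h, 37 C. CCF4 FRET fluorescence normalized to dexamethasone and DMSO; IC50 from Hill fit.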

[3] = qHTS assay for small molecule antagonists of peroxisome proliferator-activated receptor delta signaling (AID 588535); conditions: HEK293T PPARd-UAS-bla, beta-lactamase FRET ratio, 18 h; 460 nm channel;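 also: cells co-treated with a PPAR-delta agonist as stimulator during compound exposure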
Outline: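 Beta-lactamase reporter read-out (405 nm excitation, 460/530 nm emission) after CCF4 loading for 2 hrs at RT. HEK293T PPAR-delta-UAS-bla cells, 2% charcoal/dextran FBS, compounds for 18 hrs at 37 C. Hill fit gave IC50 and efficacy.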

[4] = target: Vitamin D3 receptor (Homo sapiens) (UniProt P11473); test: qHTS assay for small molecule antagonists of vitamin D receptor signaling (AID 588541; calls by dose curve;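 also: receptor activated by calcitriol during compound treatment; series mostly up to about 77 µM; % is scaled to controls: 0 for no effect and ±100 for the full control effect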)
Outline: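 VDR-UAS-bla HEK293T cells in 2% charcoal-stripped FBS were stimulated with 1-alpha,25-dihydroxyvitamin D3 (3 nM final) plus compound for 16 h at 37 C. The beta-lactamase CCF4 readout was normalized to 50 nM agonist and DMSO, and Hill fits gave IC50.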

[5] = target: Vitamin D3 receptor (Homo sapiens) (UniProt P11473); test: qHTS assay for small molecule agonists of vitamin D receptor signaling (AID 588543; calls by dose curve;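 also: 0% = DMSO basal and 100% = reference agonist control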)
Outline: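 qHTS in agonist mode: compound titrations stimulate a VDR-driven β-lactamase reporter in HEK293T cells over 16 h at 37 °C. Response normalized to 50 nM 1α,25-dihydroxyvitamin D3 = 100%, DMSO = 0%; Hill fitting gives EC50 and maximal response.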

[6] = target: Retinoic acid receptor RXR-alpha (Homo sapiens) (UniProt P19793); test: qHTS assay for small molecule agonists of retinoid X receptor alpha signaling (AID 588544; calls by dose curve;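 also: 0% = DMSO basal wells and 100% = reference agonist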)
[7] = target: Thyroid hormone receptor beta (Homo sapiens) (UniProt P10828); test: qHTS assay for small molecule agonists of thyroid hormone receptor beta signaling (AID 588545; calls by dose curve;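 also: 0% = DMSO only and 100% = 10 nM T3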)
Outline: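 Efficacy and EC50 values derive from Hill fits of qHTS titration data, normalized to 10 nM T3 and DMSO-only wells. HEK 293 reporter cells were stimulated for 18 hrs at 37 C, with beta-lactamase activity measured by CCF4 fluorescence.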

[8] = qHTS assay for small molecule antagonists of retinoid X receptor alpha signaling (AID 588546; active = well fitted inhibition curve with a large enough effect in the signal ratio, with a control signal flat, not every such curve was filed as active; the % refers to the signal ratio;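 also: cells stimulated with 9-cis-retinoic acid as agonist; % is scaled to controls: 0 for no effect and ±100 for the full control effect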); conditions: HEK293T RXRa-UAS-bla, beta-lactamase ratio, antagonist mode; measured here: W530 green channel, cytotoxicity proxy
Outline: (§1)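 Beta-lactamase reporter inhibition, read as CCF4 fluorescence ratio (ex 405, em 460/530 nm) after 2 h at RT. HEK293T UAS-bla cells, 2500/well, were stimulated with 9-cis-RA at 500 or 100 nM final alongside test compound for 18 h at 37 C.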

[9] = target: Retinoic acid receptor RXR-alpha (Homo sapiens) (UniProt P19793); test: as above; conditions: HEK293T RXRa-UAS-bla, beta-lactamase ratio, antagonist mode
Outline: as §1

[10] = target: Thyroid hormone receptor beta (Homo sapiens) (UniProt P10828); test: qHTS assay for small molecule antagonists of thyroid hormone receptor beta signaling (AID 588547; active = well fitted inhibition curve with a large enough effect in the signal ratio, with a control signal flat, not every such curve was filed as active; the % refers to the signal ratio;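 also: cells stimulated with 0.4 nM T3 agonist during compound exposure; series mostly up to about 77 µM; % is scaled to controls: 0 for no effect and ±100 for the full control effect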); conditions: TR-UAS-bla HEK293, beta-lactamase ratio, antagonist mode, 18 h
Outline: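 TR-UAS-bla GripTite HEK293 cells in 2% charcoal/dextran FBS medium; compounds 0.59 nM to 92 uM with T3 at 0.4nM final, 18 h at 37 C. Beta-lactamase read by CCF4 fluorescence (460/530 nm); Hill fits gave IC50 and efficacy.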

[11] = qHTS assay for small molecule activators of the nuclear factor-kappa B (NF-kB) signaling pathway (AID 651749; active = well fitted activation curve with a large enough effect in the signal ratio; the % refers to the signal ratio; also: series mostly up to about 77 µM; % of control where 0% means no effect); conditions: NF-kB-bla ME-180 cells, beta-lactamase FRET ratio, 16 h; activation: stronger effect = higher value
Outline: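 NF-kB-bla ME-180 cells, 2,000/well; 23 nL compound or DMSO pinned; 16 hr, 37C/5% CO2; beta-lactamase FRET read-out.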

[12] = qHTS assay for environmental chemicals that activate the Aryl hydrocarbon Receptor (AhR) signaling pathway (AID 651777); conditions: 1A2-DRE human hepatoma cells, luciferase, 24 h; activation: stronger effect = higher value; also: % of control where 0% means no effect; nearly all actives have a fitted effect of over 15% in size
Outline: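 Concentration–response screening used 1,200 1A2-DRE cells per well, 24 hr compound exposure (37 C, 5% CO2), and One-Glo luminescence as the AhR-driven CYP1A2 reporter signal.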

[13] = target: Peroxisome proliferator-activated receptor alpha (Homo sapiens) (UniProt Q07869); test: qHTS assay for small molecule agonists of the peroxisome proliferator-activated receptor alpha (PPARalpha) signaling pathway (AID 651778); conditions: PathHunter PPARalpha complementation, chemiluminescence, 6 h; max response: stronger effect = higher value; also: % of control where 0% means no effect
Outline: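 Enzyme-fragment complementation assay in which ligand-bound PPARalpha translocates and forms an active enzyme that generates chemiluminescence. Cells were plated overnight, exposed to compound for 6 hr at 37 C, and then given detection reagent for 60 min at room temperature.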

[14] = qHTS assay for small molecule agonists of the antioxidant response element (ARE) signaling pathway measured by Nrf2-dependant transcriptional activity (AID 720636; active = well fitted curve in the direction sought with a large enough effect in the repeat runs; an effect the other way counts as inactive or inconclusive;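 also: HepG2 cells with an ARE-driven luciferase reporter; % of control where 0% means no effect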)
Outline: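 Attachment 6 hr at 37 C, then compound versus DMSO vehicle for 16 hr in ARE-luc HepG2 cells (1% dialyzed FBS); luminescence recorded 30 min after ONE-Glo addition at room temperature.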

[15] = qHTS assay for small molecule agonists of the antioxidant response element (ARE) signaling pathway measured by Nrf2-dependant transcriptional activity - cell viability counter screen (AID 720653; active = well fitted curve in the direction sought with a large enough effect in the repeat runs; an effect the other way counts as inactive or inconclusive; also: % is scaled to controls: 0 for no effect and ±100 for the full control effect); conditions: ARE-bla HepG2 viability, CellTiter-Glo ATP luminescence, 16 h; max response: stronger effect = lower value
Outline: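 ARE-bla HepG2 cells treated with compounds for 16 h at 37C; this counter screen measures viability as intracellular ATP by CellTiter-Glo luminescence after 30 min at room temperature.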

[16] = qHTS assay for cell viability of HEK293 cells (AID 743288); conditions: ATP luminescence (CellTiter-Glo), 18 h; max response: stronger effect = lower value; also: % is scaled to controls: 0 for no effect and ±100 for the full control effect; nearly all actives have a fitted effect of over 50% in size
Outline: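 Quantitative high-throughput screen: compounds were pinned onto parental HEK293 cells (2,000 per well) after a minimum 5 h settling at 37 C, incubated 18 h at 37 C, and intracellular ATP measured by luciferase luminescence.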

[17] = target: Nuclear receptor subfamily 1 group I member 2 (Rattus norvegicus) (UniProt Q9R1A7); test: qHTS assay for small molecule activators of the rat pregnane X receptor (rPXR) signaling pathway (AID 651751; call rule not given here; also: 0% is about no effect); conditions: rPXR reporter cells, luciferase (One-Glo), 24 h
[18] = qHTS assay for cell viability of the p53RE-bla HCT-116 cell line (AID 743292); also: % is scaled to controls: 0 for no effect and ±100 for the full control effect; nearly all actives have a fitted effect of over 55% in size
Outline: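 Compound-exposed HCT-116 (p53RE-bla) cells, 4,000 per well, were kept 16 h at 37 C following a 5 h preincubation. Cell number was estimated from total ATP by CellTiter-Glo luminescence read after 30 min at room temperature.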

[19] = qHTS assay for small molecule activators of the p53 signaling pathway (AID 651743; active = well fitted activation curve with a large enough effect in the signal ratio, not every such curve was filed as active; the % refers to the signal ratio; also: series mostly up to about 92 µM; % of control where 0% means no effect); conditions: HCT-116 p53RE-bla, beta-lactamase FRET ratio, 16 h; activation: stronger effect = higher value
Outline: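 Reporter: beta-lactamase driven by p53 response elements, stably integrated in HCT-116 cells. Cells seeded at 4,000/well, 5 h preincubation, compound (DMSO) 16 h at 37 C; B/G FRET substrate 2 h RT; fluorescence intensity read.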

[20] = target: Peroxisome proliferator-activated receptor delta (Homo sapiens) (UniProt Q03181); test: qHTS assay for small molecule agonists of peroxisome proliferator-activated receptor delta signaling (AID 588534; calls by dose curve;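 also: 0% = DMSO basal wells and 100% = positive control agonist at 10 µM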)
Outline: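 Titration series tested in agonist mode on beta-lactamase reporter cells; 18 hrs at 37 C after a 5 hr pre-incubation. Readout: CCF4 fluorescence, 2 hrs RT. Hill equation gives EC50 and maximal response.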

Sequence of Thyroid hormone receptor beta (Homo sapiens) (P10828 whole entry, looked up): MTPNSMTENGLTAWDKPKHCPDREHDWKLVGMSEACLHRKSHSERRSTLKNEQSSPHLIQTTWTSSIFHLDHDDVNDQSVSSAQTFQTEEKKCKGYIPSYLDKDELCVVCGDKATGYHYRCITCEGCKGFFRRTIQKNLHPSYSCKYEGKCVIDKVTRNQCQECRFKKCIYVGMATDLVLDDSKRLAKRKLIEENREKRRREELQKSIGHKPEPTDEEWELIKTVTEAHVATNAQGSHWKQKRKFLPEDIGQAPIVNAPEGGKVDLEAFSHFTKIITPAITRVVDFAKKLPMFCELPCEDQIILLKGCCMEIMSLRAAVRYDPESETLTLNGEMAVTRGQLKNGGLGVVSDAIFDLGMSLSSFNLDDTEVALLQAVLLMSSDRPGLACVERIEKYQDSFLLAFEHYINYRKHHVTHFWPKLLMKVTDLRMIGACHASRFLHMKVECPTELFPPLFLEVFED
Sequence of Retinoic acid receptor RXR-alpha (Homo sapiens) (P19793 whole entry, looked up): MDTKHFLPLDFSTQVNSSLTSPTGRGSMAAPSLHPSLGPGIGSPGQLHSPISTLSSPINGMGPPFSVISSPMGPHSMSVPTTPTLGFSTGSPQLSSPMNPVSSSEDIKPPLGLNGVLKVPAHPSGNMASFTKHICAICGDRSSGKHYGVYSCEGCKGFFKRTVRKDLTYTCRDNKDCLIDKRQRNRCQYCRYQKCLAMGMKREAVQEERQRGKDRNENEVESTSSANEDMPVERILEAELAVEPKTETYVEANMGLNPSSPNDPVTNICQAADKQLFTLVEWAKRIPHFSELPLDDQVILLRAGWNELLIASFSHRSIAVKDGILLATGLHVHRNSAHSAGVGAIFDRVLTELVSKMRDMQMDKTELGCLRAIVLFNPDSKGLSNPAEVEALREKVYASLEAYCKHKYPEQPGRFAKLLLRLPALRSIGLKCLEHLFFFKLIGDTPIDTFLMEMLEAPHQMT
Sequence of Vitamin D3 receptor (Homo sapiens) (P11473 whole entry, looked up): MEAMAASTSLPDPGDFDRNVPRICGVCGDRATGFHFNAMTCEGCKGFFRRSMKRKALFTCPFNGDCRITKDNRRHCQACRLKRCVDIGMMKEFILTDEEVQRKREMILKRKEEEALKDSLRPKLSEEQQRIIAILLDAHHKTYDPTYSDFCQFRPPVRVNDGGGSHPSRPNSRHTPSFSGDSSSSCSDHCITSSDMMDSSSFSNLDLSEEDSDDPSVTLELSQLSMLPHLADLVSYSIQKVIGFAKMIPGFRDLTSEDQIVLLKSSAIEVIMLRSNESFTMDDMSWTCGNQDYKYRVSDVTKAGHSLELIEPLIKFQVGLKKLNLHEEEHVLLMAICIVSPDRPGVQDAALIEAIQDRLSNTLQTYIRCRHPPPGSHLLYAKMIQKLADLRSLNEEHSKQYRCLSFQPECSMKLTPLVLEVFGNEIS
Sequence of Nuclear receptor subfamily 1 group I member 2 (Rattus norvegicus) (Q9R1A7 whole entry, looked up): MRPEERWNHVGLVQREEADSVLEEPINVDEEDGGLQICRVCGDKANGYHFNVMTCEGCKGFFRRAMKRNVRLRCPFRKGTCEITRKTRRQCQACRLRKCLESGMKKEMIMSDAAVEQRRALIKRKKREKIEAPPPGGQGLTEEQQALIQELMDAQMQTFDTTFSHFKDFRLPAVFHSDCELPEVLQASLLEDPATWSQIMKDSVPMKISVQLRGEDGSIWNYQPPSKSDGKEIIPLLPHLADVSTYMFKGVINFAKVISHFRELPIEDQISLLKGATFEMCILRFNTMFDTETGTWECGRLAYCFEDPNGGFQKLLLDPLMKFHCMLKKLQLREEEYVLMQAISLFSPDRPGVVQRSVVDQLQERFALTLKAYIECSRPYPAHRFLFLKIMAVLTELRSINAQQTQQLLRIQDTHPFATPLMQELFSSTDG
Sequence of Glucocorticoid receptor (Homo sapiens) (P04150 whole entry, looked up): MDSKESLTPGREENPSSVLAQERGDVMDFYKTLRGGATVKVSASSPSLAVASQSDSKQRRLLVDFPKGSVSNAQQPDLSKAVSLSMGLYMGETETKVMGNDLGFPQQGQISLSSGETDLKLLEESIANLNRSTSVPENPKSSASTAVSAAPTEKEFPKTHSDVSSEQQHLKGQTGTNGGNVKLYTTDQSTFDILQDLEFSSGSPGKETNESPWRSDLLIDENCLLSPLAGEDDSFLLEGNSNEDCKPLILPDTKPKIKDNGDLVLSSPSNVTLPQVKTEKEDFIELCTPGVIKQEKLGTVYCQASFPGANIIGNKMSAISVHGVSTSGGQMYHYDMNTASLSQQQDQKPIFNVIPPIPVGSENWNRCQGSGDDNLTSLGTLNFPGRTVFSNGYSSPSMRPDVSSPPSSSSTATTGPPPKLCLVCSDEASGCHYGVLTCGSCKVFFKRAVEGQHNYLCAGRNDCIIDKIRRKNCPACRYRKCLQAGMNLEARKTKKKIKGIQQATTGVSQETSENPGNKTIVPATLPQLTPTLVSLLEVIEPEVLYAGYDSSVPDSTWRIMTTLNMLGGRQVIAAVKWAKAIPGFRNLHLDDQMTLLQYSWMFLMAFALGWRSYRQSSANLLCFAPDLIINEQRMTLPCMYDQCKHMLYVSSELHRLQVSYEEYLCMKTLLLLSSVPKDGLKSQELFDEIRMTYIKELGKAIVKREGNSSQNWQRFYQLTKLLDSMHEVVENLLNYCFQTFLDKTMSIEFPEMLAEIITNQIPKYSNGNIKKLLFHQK
Sequence of Peroxisome proliferator-activated receptor alpha (Homo sapiens) (Q07869 whole entry, looked up, the tested form may be a part): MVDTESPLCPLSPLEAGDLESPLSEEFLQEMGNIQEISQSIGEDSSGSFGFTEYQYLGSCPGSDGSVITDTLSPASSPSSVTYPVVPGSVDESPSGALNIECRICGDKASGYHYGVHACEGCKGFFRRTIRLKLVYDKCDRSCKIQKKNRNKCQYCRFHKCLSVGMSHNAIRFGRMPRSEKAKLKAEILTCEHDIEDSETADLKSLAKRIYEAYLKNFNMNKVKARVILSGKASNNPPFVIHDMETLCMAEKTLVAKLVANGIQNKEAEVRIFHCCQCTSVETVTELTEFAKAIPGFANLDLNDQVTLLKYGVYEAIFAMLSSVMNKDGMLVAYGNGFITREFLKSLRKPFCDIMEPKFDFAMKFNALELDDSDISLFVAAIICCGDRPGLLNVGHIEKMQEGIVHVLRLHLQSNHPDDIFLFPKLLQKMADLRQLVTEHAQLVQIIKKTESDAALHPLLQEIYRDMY
Sequence of Peroxisome proliferator-activated receptor delta (Homo sapiens) (Q03181 whole entry, looked up): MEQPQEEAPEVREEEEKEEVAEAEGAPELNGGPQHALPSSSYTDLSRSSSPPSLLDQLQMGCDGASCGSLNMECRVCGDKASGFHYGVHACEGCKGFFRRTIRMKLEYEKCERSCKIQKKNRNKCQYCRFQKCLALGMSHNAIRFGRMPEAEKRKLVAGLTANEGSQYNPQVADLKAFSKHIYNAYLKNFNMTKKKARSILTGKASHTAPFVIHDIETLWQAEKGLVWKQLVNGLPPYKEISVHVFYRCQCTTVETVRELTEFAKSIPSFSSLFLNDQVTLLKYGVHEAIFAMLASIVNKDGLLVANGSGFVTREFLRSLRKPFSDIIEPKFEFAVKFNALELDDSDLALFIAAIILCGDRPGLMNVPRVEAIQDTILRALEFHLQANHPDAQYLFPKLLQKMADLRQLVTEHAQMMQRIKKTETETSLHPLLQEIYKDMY

SMILES | activation [1] | Potency [2] | max response [3] [%] | Potency [4] | outcome [5] | Potency [6] | Potency [7] | max response [8] [%] | max response [9] | activity change % (negative = inhibition) [10] | activation [11] | activation [12] | max response [13] | Potency [14] | max response [15] | max response [16] | max response [17] | Potency [18] | activation [19] | outcome [20]
COc1cc(OC)nc(NC(=O)NS(=O)(=O)c2cc(NC=O)ccc2C(=O)N(C)C)n1 | -12.6% (inactive) | inactive | -27.4 | inactive | inactive | inactive | inactive | -2.91 | 14.5% (inactive) | -8.65% (inactive) | 1.99% (inactive) | -3.78% (inactive) | -4.09% (inactive) | inactive | 11% (inactive) | -24.7% (inactive) | -9.56% (inactive) | – | – | –
ClCc1ccccc1Cl | – | inactive | – | inactive | inactive | inactive | inactive | -6.52 | – | -5.68% (inactive) | – | 0.685% (inactive) | 1.31% (inactive) | inactive | -2.98% (inactive) | -1.39% (inactive) | -0.702% (inactive) | inactive | – | –
C=C(C)C(=O)OCC(CC)CCCC (stereo not drawn) | -12.2% (inactive) | inactive | – | inactive | – | inactive | inactive | -12.9 | -2.17% (inactive) | 10.1% (inactive) | -0.248% (inactive) | 1.05% (inactive) | 5.11% (inactive) | inactive | -12.5% (inactive) | 2.46% (inactive) | -1.07% (inactive) | inactive | -3.24% (inactive) | –
CCC[CH2][Sn](=[O])[CH2]CCC | -3.35% (inactive) | inactive | 0.661 | inactive | inactive | inactive | inactive | -4.07 | -4.87% (inactive) | -7.82% (inactive) | -1.97% (inactive) | 3.37% (inactive) | -3.37% (inactive) | inactive | 5.71% (inactive) | -6.83% (inactive) | 4.58% (inactive) | inactive | 2.27% (inactive) | inactive
Cc1cc(Cl)ccc1O[C@H](C)C(=O)O | – | – | – | – | – | inactive | inactive | -16.8 | -2.52% (inactive) | 17.7% (inactive) | 0.599% (inactive) | -2.24% (inactive) | -1.51% (inactive) | inactive | 7.37% (inactive) | 0.74% (inactive) | -1.45% (inactive) | inactive | -0.679% (inactive) | inactive
Cc1[nH]c(=O)n(C(C)(C)C)c(=O)c1Cl | – | – | – | – | – | inactive | – | – | – | 8.21% (inactive) | -0.578% (inactive) | 0.775% (inactive) | -1.56% (inactive) | inactive | 0.82% (inactive) | -5.92% (inactive) | 0.145% (inactive) | inactive | – | –
